In PubChem BioAssay (Tox21):
A number with no mark means an inactive call. Calls follow the shape of the dose curve; as a rule, active = well fitted inhibition curve with a large enough effect in the repeat runs (not every such curve was filed as active); inconclusive = weak or mixed curves; inactive = flat fitted curve, though single readings scatter.

target: Thyrotropin-releasing hormone receptor (Homo sapiens) (UniProt P34981); assay: qHTS assay to identify small molecule antagonists of the thyrotropin-releasing hormone receptor (TRHR) signaling pathway (AID 1346877); settings: TRHR-HEK293, TRH-induced calcium fluorescence, antagonist mode; series mostly up to 51.3 µM; activity, negative = inhibition: at the top concentration
Source text: National Center for Advancing Translational Sciences [NCATS]
NIH Chemical Genomics Center [NCGC]
U.S. Environmental Protection Agency [EPA]
National Institutes of Environmental Health Sciences [NIEHS]
National Toxicology Program [NTP]
U.S. Food and Drug Administration [FDA]
Thyrotropin-releasing hormone (TRH) receptor (TRHR) is a G-protein-coupled receptor which binds the tripeptide thyrotropin releasing hormone. TRHR is found in the brain and, when bound by TRH, acts (through phospholipase C) to increase intracellular inositol trisphosphate. It plays a crucial role in the anterior pituitary where it controls the synthesis and secretion of thyroid stimulating hormone and prolactin. The TRHR-Hek293 assay is a cell-based assay, and it has the potential to screen G protein-coupled receptors. A compound/drug can either activate (agonist) or suppress (antagonist) GPCRs that can be monitored by levels of intracellular calcium. In this assay, the Tox21 10K compound library was screened to identify potential TRHR antagonists.
Tox21 Assay Protocol Summary:
The TRHR-Hek293 cells were dispensed at 1500cells/4uL/well in 1536-well black-clear bottom plates using a Multidrop dispenser. After the assay plates were incubated at a 37 C/5% CO2 incubator for 18 hours, 4 uL of Dye-Loading Solution was added to each well. The plates were incubated at 37 C for 2 hours. For agonist mode, 23 nL of compounds dissolved in DMSO, positive controls or DMSO only was transferred to the assay plate by a pin tool. The fluorescence intensity in the plates was measured using FDSS 7000EX kinetic plate reader for 3 min at 1 sec intervals. For antagonist mode, 23 nL of compounds dissolved in DMSO, positive controls or DMSO only was transferred to the assay plate by a pin tool. After 5 min incubation at room temperature, 1 uL of TRH was added on the top of the cell/compound mixtures to achieve a final agonist concentration of 1 nM. The fluorescence intensity in the plates was measured using FDSS 7000EX kinetic plate reader for 3 min at 1 sec intervals. Each test compound was measured at 15 concentrations and in triplicates.
% is scaled to controls: 0 for no effect and ±100 for the full control effect.

Sequence of Thyrotropin-releasing hormone receptor (Homo sapiens) (P34981 whole entry, looked up): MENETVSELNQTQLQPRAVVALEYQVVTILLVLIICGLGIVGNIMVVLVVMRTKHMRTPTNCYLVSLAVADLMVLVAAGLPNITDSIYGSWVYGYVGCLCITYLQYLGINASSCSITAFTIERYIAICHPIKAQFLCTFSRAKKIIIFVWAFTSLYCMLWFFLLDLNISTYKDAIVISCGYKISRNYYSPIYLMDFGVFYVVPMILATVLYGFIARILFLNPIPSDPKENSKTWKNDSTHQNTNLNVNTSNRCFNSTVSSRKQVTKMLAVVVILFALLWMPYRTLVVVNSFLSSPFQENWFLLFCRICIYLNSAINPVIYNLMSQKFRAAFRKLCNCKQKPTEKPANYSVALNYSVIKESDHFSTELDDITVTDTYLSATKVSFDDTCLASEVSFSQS

SMILES | activity, negative = inhibition
CN1C[C@@H](NS(=O)(=O)N(C)C)C[C@@H]2c3cccc4c3c(cn4C)C[C@H]21 | -0.564% [at 23.6 µM]
NC(=O)c1cc([N+](=O)[O-])cc([N+](=O)[O-])c1 | -0.245% [at 23.6 µM]
COc1ccc(C(=O)N2CCCC2=O)cc1 | 1.29% [at 23.6 µM]
ClCCOCOCCCl | 5.82%
CCC(=O)c1ccccc1 | 0.732%
OCCBr | 2.57%
CCc1cc2c(s1)-n1c(C)nnc1CN=C2c1ccccc1Cl | -4.98% [at 23.6 µM]
Clc1ccccc1N1CCNCC1 | -2.07% [at 23.6 µM]
Nc1cnn(-c2ccccc2)c(=O)c1Cl | -17.3%
CCOC(=O)C(c1c(O)c2ccccc2oc1=O)c1c(O)c2ccccc2oc1=O | -4.39% [at 23.6 µM]
O=P(O)(Oc1ccccc1)Oc1ccccc1 | 1.88%
BrCCCCCCBr | -0.0621%
CC(COc1ccc(Oc2ccccc2)cc1)Oc1ccccn1 (stereo not given) | 0.0987%
CC(C)[N+](=O)[O-] | 2.21%
CCOP(=O)(OCC)OP(=O)(OCC)OCC | 2.42%
CCCCP(CCCC)CCCC | 3.77%
c1coc(-c2nc3ccccc3[nH]2)c1 | 1.2%
C=CC1CC=CCC1 (stereo not given) | 0.651%
COc1cc(C[C@@H](C)N)c(OC)cc1C | -0.106%
CCOC(=O)/C=C(C)/C=C/C[C@@H](C)CCCC(C)C | -1.43%

SMILES | activity, negative = inhibition
Fc1cc(Br)ccc1CBr | 4.7% [at 23.6 µM]
C#CCN1C(=O)COc2cc(F)c(N3C(=O)C4=C(CCCC4)C3=O)cc21 | -7.56%
OC(Cn1cncn1)(c1ccc(F)cc1)c1ccccc1F (stereo not given) | 7.52%
CNC(=O)N(C)c1nc2ccccc2s1 | -3.96%
Nc1n[nH]c(N)n1 | -0.074%
CCOP(=S)(OCC)Oc1nc(Cl)n(C(C)C)n1 | 0.625%
CC(Cl)(Cl)[N+](=O)[O-] | 0.728%
COC(=O)c1ccccc1S(=O)(=O)NC(=O)N(C)c1nc(C)nc(OC)n1 | 3.3%
N#CCBr | -0.394%
CCC1(c2ccccc2)C(=O)NC(=O)NC1=O | 0.519%
O=NN1CCCCC1 | 16%
ClC(Br)Br | 5.29%
COc1ncc(F)c2nc(S(=O)(=O)Nc3c(F)cccc3F)nn12 | 4.22% [at 23.6 µM]
CN1C(=S)CN=C(c2ccccc2)c2cc(Cl)ccc21 | 0.0652% [at 23.6 µM]
CCS(=O)(=O)C(C)(C)S(=O)(=O)CC | 4.17% [at 23.6 µM]
CC(N)=S | -3.31%
CC1(C(=O)Nc2ccc(O)c(Cl)c2Cl)CCCCC1 | 0.2%
N#Cc1c(Cl)cccc1Cl | -2.47%
CNC(=O)Oc1ccc(N(C)C)c(C)c1 | 21.5%
C#C[C@]1(O)C=C[C@H]2[C@@H]3CCC4=CC(=O)CC[C@@H]4[C@H]3CC[C@@]21CC | -3.97% [at 23.6 µM]
